Screening data: PubChem BioAssay, National Center for Advancing Translational Sciences (NCATS)
HEK293 tox = kills HEK 293 cells | HEK 293 viability, ATP luminescence (CellTiter-Glo), 48-72 h | Potency, µM (highest dose often 115 µM), for inactives: at the highest dose activity change, negative = cytotoxicity, hits mostly inhibitors | AID 1345083 | 94,000 compounds, 6.6% hits; further: nearly all actives have a fitted effect of over 60% in size
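Luminescence from cellular ATP, measured with CellTiter-Glo, indicates HEK 293 viability. Cells plated at 250 cells/well are treated with compound for 48 or 72 hr at 37 degree Celsius before reagent addition.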
NPR1 antag = blocks ANP-stimulated signaling of human Npr1 receptor | P16066 | HEK293 hNpr1 GloSensor cGMP, ANP-stimulated luminescence | Potency, µM (series often up to 46.3 µM), for inactives: at the top dose activity change, negative = inhibition, actives largely listed as inhibitors | 76,000 compounds, 1.6% hits | AID 1347048; calls by dose curve; further: nearly all actives have a fitted effect of over 60% in size
Target sequence (P16066 whole entry, looked up): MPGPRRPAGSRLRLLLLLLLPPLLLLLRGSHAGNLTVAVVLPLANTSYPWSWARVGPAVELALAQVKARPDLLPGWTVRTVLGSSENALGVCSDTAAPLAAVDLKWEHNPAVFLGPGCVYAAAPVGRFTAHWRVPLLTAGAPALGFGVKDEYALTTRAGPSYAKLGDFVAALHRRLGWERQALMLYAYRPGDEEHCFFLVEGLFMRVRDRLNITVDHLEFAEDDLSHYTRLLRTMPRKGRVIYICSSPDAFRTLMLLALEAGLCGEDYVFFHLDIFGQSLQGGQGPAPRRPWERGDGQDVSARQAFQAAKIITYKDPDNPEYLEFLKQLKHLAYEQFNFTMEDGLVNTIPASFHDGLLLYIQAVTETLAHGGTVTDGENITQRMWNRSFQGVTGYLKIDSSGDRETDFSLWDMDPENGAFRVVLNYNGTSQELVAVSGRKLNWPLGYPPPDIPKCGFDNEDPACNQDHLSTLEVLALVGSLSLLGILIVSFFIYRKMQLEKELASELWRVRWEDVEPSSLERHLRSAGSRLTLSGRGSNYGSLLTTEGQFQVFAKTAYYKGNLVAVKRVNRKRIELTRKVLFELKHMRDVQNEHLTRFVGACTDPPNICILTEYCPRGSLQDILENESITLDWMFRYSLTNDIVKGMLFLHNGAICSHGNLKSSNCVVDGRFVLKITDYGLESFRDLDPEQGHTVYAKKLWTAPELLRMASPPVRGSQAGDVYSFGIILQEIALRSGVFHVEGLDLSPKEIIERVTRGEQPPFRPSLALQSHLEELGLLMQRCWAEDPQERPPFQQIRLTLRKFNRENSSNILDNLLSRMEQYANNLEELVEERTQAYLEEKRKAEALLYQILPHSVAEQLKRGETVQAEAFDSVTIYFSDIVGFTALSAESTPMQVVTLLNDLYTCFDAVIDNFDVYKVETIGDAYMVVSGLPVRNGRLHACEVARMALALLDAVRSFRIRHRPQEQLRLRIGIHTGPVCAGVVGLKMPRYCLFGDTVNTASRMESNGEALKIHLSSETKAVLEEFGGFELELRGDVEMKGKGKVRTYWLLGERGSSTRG
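Compound pre-incubated 30 min at room temperature on GloSensor-loaded HEK293 cells stably carrying hNpr1 and the pGS-40F cGMP biosensor. Stimulation uses hNppA at 0.1 nM final; luminescence is taken at baseline and 20 min post-agonist.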
Luciferase inh = Photinus pyralis luciferase inhibition; Potency, µM (top dose mostly 115 µM), hits mostly inhibitors; AID 1347043; 76,000 compounds, 2.5% hits; purified P. pyralis luciferase, luminescence, biochemical; further: nearly all actives have a fitted effect of over 65% in size
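Inhibitors were tested against purified firefly luciferase in a biochemical, low-substrate format (both substrates at 10uM) and luminescence measured with a CCD imager.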
3T3 cytotox = cytotoxic compounds in NIH 3T3 cells; Potency, µM (series often up to 96.7 µM), inactives show at the top dose activity change, negative = cytotoxicity, actives largely listed as inhibitors; 94,000 compounds, 4.3% hits; NIH 3T3 viability, CellTiter-Glo ATP luminescence, 48-72 h; further: nearly all actives have a fitted effect of over 55% in size
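First NIH 3T3 cells are plated at 400 cells/well; next compound is pinned in; then plates incubate 48 or 72 hr at 37 °C; finally CellTiter-Glo is added and luminescence read after 10 min.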
The depositor's hits bear a star; i = inactive; u = inconclusive; x = no result shown; ! = not active in a repeat; [ ] = another dose, or the depositor's remark. Rows were chosen to be rich in hits. Some 11% of all compounds tested hit in one or more screens of this group. Unless noted, the call rests on the fitted dose curve; in most records, active means well fitted curve in the direction sought with a large enough effect; inconclusive means small, poorly fitted or top-dose-only effect, or another doubt; inactive means no such curve, though single readings can be large; an effect the other way counts as inactive or inconclusive. On the % scale 0 is the no-effect control and ±100 the full control effect; potency means the concentration at half of the fitted maximal effect.

SMILES	HEK293 tox	NPR1 antag	Luciferase inh	3T3 cytotox
CN(C)C(=O)Cc1c[nH]c2ncc(-c3cnn(C)c3)cc12	-23%[230 µM]	7%[70.6 µM]	i	u
O=C(Nc1ccccc1F)NC1CCc2nn(CC3CC3)c(=O)n2CC1 (centres undefined)	-9%	x	x	-22%
Cc1cc(C)cc(NC(=O)Cn2c(N3CCOCC3)nc(C)cc2=O)c1	u	3%	i	-23%
COc1ccc(CNC(=O)c2cc(-c3ccc(C(F)(F)F)cc3)nc3c2cnn3C)cc1	-32%	x	x	u
CCOC(=O)C1CCCN(C(=O)c2nc3sccn3c2-c2cccnc2)C1 (centres undefined)	3%	x	x	-3%
CNC(=O)CCn1ncc2cc(OCc3ccccc3-c3cccc(C)c3)ccc21	100µM*	-26%[70.6 µM]	45µM*	89µM*
Cc1cnc(-c2cccnc2)n1C1CCCN(C(=O)Nc2ccc3c(c2)OCCO3)C1 (centres undefined)	-17%	x	x	-29%
COc1ccc2c(c1)CN(CC=C(C)C)C(=O)CCN2CC(C)(C)O	u	x	x	-33%
COc1ccc(-c2cc3c(=O)n(CCNC(=O)c4ccc(OC)c(OC)c4)ccn3n2)cc1	u	-23%	u	-9%
Cc1ccc(Nc2ccnc(N3CCCC3C(=O)NCC(F)F)n2)cc1 (centres undefined)	40µM*	x	x	u
O=C1NCN(Cc2ccc(Cl)cc2)C12CCN(Cc1ccc(C(F)(F)F)cc1)CC2	40µM*	-21%	i	u
COCc1nc2nc(-c3ccccc3)c(-c3ccc([S+](C)(=O)[O-])cc3)cc2n1C	i	x	i	89µM*
CC1CCN(C(=O)c2ccc(-c3ccc(N4CCSCC4)nc3)cc2)CC1	20µM*	u	u	u
O=C(NCc1cccs1)c1nc(-c2cccnc2)c2cnccn12	u	12%	i	u
O=C1NCN(Cc2ccc(Cl)cc2)C12CCN(Cc1ccc(F)cc1)CC2	28µM*	-22%	i	14µM*
O=C(C[C@@H]1CCNC[C@@H]1Cc1cc(COc2ccccc2)on1)Nc1ccccc1	40µM*	-9%[70.6 µM]	i	32µM*
CC1(C)[C@H]2CC[C@@H](CNC(=O)c3ccc(Cl)nc3)[C@@H]1C2	u	-7%[70.6 µM]	i	79µM*
CCC(C)NC(=O)C1COC2(CCN(C(=O)c3ccc(OC)cc3)CC2)N1C(=O)c1ccc(C)cc1 (centres undefined)	u	7%	i	4%
Cc1cc(-c2nccc3c(=O)cc(N4CCOCC4)oc23)ccn1	-21%[172 µM]	5%[70.6 µM]	i	32µM*
Cc1c(C(C)NC(=O)C(=O)c2ccco2)cnn1-c1cccc2ccccc12 (centres undefined)	45µM*	-8%	i	u
COc1cc(OC)cc(C(=O)N2CCC(c3n[nH]c(=O)n3Cc3ccc(F)cc3)CC2)c1	1%	0%	i	18µM*
CC(=O)N1CC2(CCN(C(=O)c3ccc(Cl)cc3)CC2)Cc2ccccc21	u	x	x	10µM*
CCCN(CCC)C(=O)C1COC2(CCC(C)CC2)N1C(=O)c1ccc(F)cc1 (centres undefined)	u	2%	i	u
Cc1ccc([C@H]2C[C@@H](O)[C@@H](O)[C@@H]2NCc2ccccc2)cc1	u	u	i	u
COc1ccc(NC(=O)c2cn3cc(-c4ccc(F)cc4)sc3n2)cc1	i	x	x	1%
SMILES	HEK293 tox	NPR1 antag	Luciferase inh	3T3 cytotox
O=C(NC1CCCN(c2ccc3nnc(C4CC4)n3n2)C1)c1ccc(Cl)cc1 (centres undefined)	-25%	x	x	-26%
O=C(Nc1ccc(Cl)cc1)N1CCC(C(=O)N2CCC(c3nc4ncccc4[nH]3)CC2)C1 (centres undefined)	3%	x	x	u
O=C(CCn1cnnn1)N1CC(c2noc(C3CCCN3CC3CC3)n2)C1 (centres undefined)	-8%	9%	i	i
O=C(NCc1cccs1)c1nc2cccnc2n(Cc2ccccc2)c1=O	-11%	x	x	-30%
CCOc1cccc(CN2CCCC(COc3ccccc3C(=O)NC(C)C)C2)c1 (centres undefined)	45µM*	1%	i	u
Cn1cc(CN2CCC(C(=O)N3CCCC3)CC2)c(-c2ccc(C3CCCCC3)cc2)n1	-11%	3%	i	-1%
Cc1cccc(-c2cccc(CN3CCC(NC(=O)c4ccccc4F)CC3)c2)c1	u	x	x	40µM*
O=C(NCC1CC1)C1CCCN(c2ccnc3ccnn23)C1 (centres undefined)	3%[172 µM]	x	x	-19%[138 µM]
COc1cccc(CNC(=O)C2CCCN2Cc2ccc(-c3cncnc3)cc2)c1 (centres undefined)	-23%	x	x	u
CN(C)c1ccc(C(=O)N2CCN3C(=O)c4cc(-c5ccc6c(c5)OCO6)ccc4NC(=O)[C@H]3C2)cc1	u	-13%	i	-20%
Cn1cc(CN2CCCC(COc3ccccc3C(=O)N3CCCCC3)C2)c2ccccc21 (centres undefined)	u	-18%	i	u
Cc1nn(-c2ccccc2)c2c1C(C)N(C1CCCN(C(=O)Cc3ccccn3)C1)C2=O (centres undefined)	u	x	x	-22%
CCC(CC)C(=O)NC[C@@H]1C=C(C)[C@H](Cc2nc3ccc(C)cc3[nH]2)C[C@H]1C(C)C	63µM*	-17%[70.6 µM]	i	u
Cc1ccc2c(n1)O[C@@H](COCc1ccccc1)CN(Cc1cccs1)C2=O	32µM*	x	x	25µM*
COc1ccc(-c2cnc3[nH]cc(CC(=O)Nc4ccc(C(F)(F)F)cc4)c3c2)cc1	u	-18%[70.6 µM]	i	45µM*
O=C(c1ccc(F)cc1)N1CCN(C(=O)c2nnn3c2COC(c2ccc(Cl)cc2)C3)CC1 (centres undefined)	40µM*	-26%	i	u
CCc1noc(-c2cn(C3CCN(C(=O)c4cccc(NC(C)=O)c4)CC3)nn2)n1	6%	-2%	i	4%
COc1ccc(O[C@H]2COCCN(Cc3cccc(OC)c3)C2)cc1	-17%[172 µM]	-1%[70.6 µM]	i	-9%[138 µM]
CN(Cc1ccc(F)cc1)c1ccc2ncc(Nc3ccc4c(c3)OCCO4)n2n1	40µM*	-19%[70.6 µM]	i	u
COCc1cc(=O)n(CC(=O)Nc2cc(OC)cc(OC)c2)c(N2CCOCC2)n1	-14%	-5%	i	-9%
Cc1nc(C)c(C(=O)N2CC(Oc3cccc(-c4nc(-c5ccccc5)no4)c3)C2)s1	40µM*	-24%	u	u
O=S(=O)(c1cccs1)N1CCCCC1c1nc(CCOCC2CC2)no1 (centres undefined)	u	-8%	i	-38%
CC(C)(Oc1nn(Cc2cccc(Cl)c2)c2ccccc12)C(=O)NC1CC1	u	-23%[70.6 µM]	i	u
COc1ccccc1-c1ccc(C(=O)N2CCC(NC(=O)Cc3ccc(F)cc3)CC2)cc1	u	x	x	45µM*!
C#CCNC(=O)c1cc(-c2cccc(C(F)(F)F)c2)c2cccn2n1	u	x	x	50µM*
Cc1ccc(Nc2ccnc(N3CCCC(C(=O)NCCCc4ccccc4)C3)n2)cc1 (centres undefined)	5µM*	x	x	u
